Measured values reported in PubChem BioAssay (NCATS).
Values joined by “and” are separate entries in the source; they are usually repeats but may differ in a detail not shown here. Equal values may be shown once. Inconclusive results are not listed. Active and inactive are the calls of the source. The call rests on the fitted dose curve; in most records, active means well fitted curve in the direction sought with a large enough effect; inconclusive means small, poorly fitted or top-dose-only effect, or another doubt; inactive means no such curve, though single readings can be large; an effect the other way counts as inactive or inconclusive. Numbered stars: 1 amine (or outer) side, 2 acyl side, 3 side chain; on linkers, the order of the positions; unused ones are H or OH. Bridge positions count the residues as written; N and C are the ends. Square brackets hold non-standard residues; d marks the D form. Peptide text beside a SMILES is read from it. * marks the point of attachment. pTerphenylCO(4''-OnC5H11) = CCCCCOc1ccc(-c2ccc(-c3ccc(C(=O)*)cc3)cc2)cc1; Orn(4R-OH,5R-OH) = O=C([C@H](C[C@@H](O)[C@@H](O)N[*:3])N[*:1])[*:2]; hTyr(3S-OH,4S-OH) = N[C@H](C(=O)O)[C@H](O)[C@@H](O)c1ccc(O)cc1; Pro(3S-OH,4S-Me) = C[C@H]1CN[C@H](C(=O)O)[C@H]1O; Hyp = O=C(O)[C@@H]1C[C@@H](O)CN1

What was measured:
[1] = target: Cellular tumor antigen p53 (Homo sapiens) (UniProt P04637); test: Primary qHTS for small molecule compounds that upregulate eGFP-tagged delta133p53alpha (in N-terminal) cells. (AID 2060322); settings: NCI-H358 eGFP-delta133p53alpha fluorescence, 24 h; activation: stronger effect = higher value;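 further: cells pre-induced with doxycycline then dosed without doxycycline; series mostly up to about 56 µM; 0% = DMSO vehicle and 100% = reference activator; nearly all actives have a fitted effect of over 75% in size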
Chain of Cellular tumor antigen p53 (Homo sapiens) (P04637 whole entry, looked up): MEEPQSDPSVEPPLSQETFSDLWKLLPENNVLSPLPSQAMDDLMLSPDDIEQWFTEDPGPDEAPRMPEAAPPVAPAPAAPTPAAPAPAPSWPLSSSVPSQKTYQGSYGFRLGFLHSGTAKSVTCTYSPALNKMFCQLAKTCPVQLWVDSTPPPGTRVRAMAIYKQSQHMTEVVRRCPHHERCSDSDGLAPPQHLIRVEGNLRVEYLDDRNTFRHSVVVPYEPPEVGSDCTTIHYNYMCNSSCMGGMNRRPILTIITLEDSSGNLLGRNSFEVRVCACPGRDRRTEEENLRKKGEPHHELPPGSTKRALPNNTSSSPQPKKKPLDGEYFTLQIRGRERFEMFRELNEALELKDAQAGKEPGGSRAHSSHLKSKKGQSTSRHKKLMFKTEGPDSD
Method in brief: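 NCI-H358 cells pre-induced 24 h with 10 ng/ml doxycycline for eGFP-delta133p53alpha, plated dox-free and exposed 24 h at 37C to titrated compounds. Fixed, Hoechst-stained; gated GFP peak intensity by laser scanning cytometry, normalized to DMSO (0%) and 57.5 uM 5-azacytidine (100%).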

[2] = target: Aldehyde dehydrogenase, mitochondrial (Homo sapiens) (UniProt P05091); test: qHTS for Inhibitors of the Aldehyde Dehydrogenase Family (ALDH2) Primary screen (AID 2061308);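 further: plate controls were vehicle for no effect and reference inhibitor for full effect; nearly all actives have a fitted effect of over 55% in size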
[3] = target: Retinaldehyde dehydrogenase 3 (Homo sapiens) (UniProt P47895); test: qHTS for Inhibitors of the Aldehyde Dehydrogenase Family (ALDH1A3) Validation screen (AID 2061312); further: on the % scale 0 is the no-effect control and ±100 the full control effect; nearly all actives have a fitted effect of over 45% in size
[4] = target: Retinaldehyde dehydrogenase 3 (Homo sapiens) (UniProt P47895); test: qHTS for Inhibitors of the Aldehyde Dehydrogenase Family (ALDH1A3) Primary screen (AID 2061315);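 further: plate controls were DMSO vehicle for no effect and reference inhibitor for full effect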

CN(C)CCOc1cc(NS(=O)(=O)c2c(Cl)cc(C(F)(F)F)cc2Cl)ccc1Cl
inactive: activation [1] 0.477% | Potency [2] | Potency [3] | Potency [4]

O=[N+]([O-])c1cn2c(n1)OCC(OCc1ccc(OC(F)(F)F)cc1)C2 (stereo not drawn)
inactive: activation [1] -10% | Potency [2] | Potency [3] | Potency [4]

CC(Cc1cc2c(c(C(N)=O)c1)N(CCCO)CC2)NCCOc1ccccc1OCC(F)(F)F (stereo not drawn)
inactive: activation [1] 5.25% | Potency [2] | Potency [3] | Potency [4]

OC1(CN2CCC(COc3noc4cccc(O[C@@H]5CCOC5)c34)CC2)CCOCC1
inactive: activation [1] 3.82% | Potency [2] | Potency [3] | Potency [4]

O=S(=O)(Nc1cc(Cl)c(Oc2cnc3ccccc3c2)c(Cl)c1)c1ccc(Cl)cc1Cl
inactive: activation [1] -4.77% | Potency [2] | Potency [3] | Potency [4]

Cc1ccnc(NC(=O)C(C)c2cccc(C(=O)c3ccccc3)c2)c1 (stereo not drawn)
inactive: activation [1] -19.6% | Potency [2] | Potency [3] | Potency [4]

CNC(=O)c1ccc2cc([C@@]3(O)CCn4cncc43)ccc2c1
inactive: activation [1] -9.55% | Potency [2] | Potency [3] | Potency [4]

CC[N+]1(C/C2=C/CCCCCC2)CCC(NC(=O)C2c3cc(Cl)ccc3Oc3ccc(Cl)cc32)CC1 (stereo not drawn)
inactive: activation [1] 28.6% | Potency [2] | Potency [3] | Potency [4]

CC(C)S(=O)(=O)NC[C@H](C)c1ccc(-c2ccc(CCNS(C)(=O)=O)cc2)cc1
inactive: activation [1] -5.73% | Potency [2] | Potency [3] | Potency [4]

CCCC1(c2ccccc2)NC(=O)N(CC(=O)N(C)Cc2c(F)cccc2Cl)C1=O (stereo not drawn)
inactive: activation [1] 4.3% | Potency [2] | Potency [3] | Potency [4]

C/C(=C\C(=O)OCCCCCCCCC(=O)O)C[C@@H]1OC[C@H](C[C@@H]2O[C@H]2[C@@H](C)[C@H](C)O)[C@@H](O)[C@H]1O
inactive: activation [1] -7.64% | Potency [2] | Potency [3] | Potency [4]

O=C(OC(C(F)(F)F)C(F)(F)F)N1CCN(Cc2cccc(Oc3ccccc3)c2)CC1
inactive: activation [1] 1.43% | Potency [2] | Potency [3] | Potency [4]

CNC(=O)COC(=O)N1CCC(CCc2ccc(Cl)cc2)CC1
inactive: activation [1] -1.91% | Potency [2] | Potency [3] | Potency [4]

CCOc1cc(CC(=O)NC(CC(C)C)c2ccccc2N2CCCCC2)ccc1C(=O)O (stereo not drawn)
inactive: activation [1] -4.3% | Potency [2] | Potency [3] | Potency [4]

O=C1COc2nccc(-c3ccccc3F)c2CN1Cc1cc(C(F)(F)F)cc(C(F)(F)F)c1
inactive: activation [1] -4.77% | Potency [2] | Potency [3] | Potency [4]

CSc1ccc(C(=O)N[C@@H]2CCCC[C@@H]2NC(=O)CNC(=O)c2cc(C(F)(F)F)ccc2NC(=O)NC(C)C)cc1
inactive: activation [1] -22% | Potency [2] | Potency [3] | Potency [4]

Cc1ccc(C2(C(=O)N3CCC(n4nc(-c5ccccc5)oc4=O)CC3)CC2)cc1
inactive: activation [1] -1.91% | Potency [2] | Potency [3] | Potency [4]

CCOC(=O)c1ccc(NC2CCCCC2)c(N)c1
inactive: activation [1] -6.21% | Potency [2] | Potency [3] | Potency [4]

CCCCC(=O)N1c2ccccc2NC2=C(C(=O)CCC2)C1c1ccccc1Cl (stereo not drawn)
inactive: activation [1] -4.77% | Potency [2] | Potency [3] | Potency [4]

OC(CC1c2ccccc2-c2cncn21)C1CCCCC1 (stereo not drawn)
inactive: activation [1] -7.16% | Potency [2] | Potency [3] | Potency [4]

CC[C@@H](c1ccc(F)c(F)c1)n1c(C(=O)OC)c(-c2ccno2)[nH]c1=S
inactive: activation [1] -6.68% | Potency [2] | Potency [3] | Potency [4]

O=S(=O)(NC1CCC(c2cc(F)ccc2F)(S(=O)(=O)c2ccc(Cl)cc2)CC1)C(F)(F)F (stereo not drawn)
inactive: activation [1] -16.2% | Potency [2] | Potency [3] | Potency [4]

CC1(C)CCC(C)(C)c2cc(C#Cc3ccc(C(=O)O)cc3)ccc21
inactive: activation [1] -5.25% | Potency [2] | Potency [3] | Potency [4]

NC(=O)c1cccc2cn(-c3ccc(C4CCCNC4)cc3)nc12 (stereo not drawn)
inactive: activation [1] 26.7% | Potency [2] | Potency [3] | Potency [4]

CC(C)CCNc1ncccc1C(=O)N1CCN(Cc2ccccc2)CC1
inactive: activation [1] -4.3% | Potency [2] | Potency [3] | Potency [4]

O=C1C(Cc2ccc(O)cc2)N2C(=O)CCN(C(=O)NCc3ccccc3)C2CN1Cc1cccc2ccccc12 (stereo not drawn)
inactive: activation [1] 19.6% | Potency [2] | Potency [3] | Potency [4]

CCC(COC)n1nnc2c(Nc3ccc(OC)cc3C)nc(C)cc21 (stereo not drawn)
inactive: activation [1] -5.25% | Potency [2] | Potency [3] | Potency [4]

COc1cnc(-n2cnc(C)n2)c2[nH]cc(C(=O)C(=O)N3CCN(C(=O)c4ccccc4)CC3)c12
inactive: activation [1] 3.34% | Potency [2] | Potency [3] | Potency [4]

C#CCN(Cc1cc2c(=O)[nH]c(C)nc2cc1Br)c1ccc(C(=O)NCc2cccnc2)cc1
inactive: activation [1] -5.73% | Potency [2] | Potency [3] | Potency [4]

CCCCc1ccc(C(=O)Nc2cc(-c3ccc(Cl)cc3)nn2-c2ccc(Cl)cc2)cc1
inactive: activation [1] 6.68% | Potency [2] | Potency [3] | Potency [4]

CC1(C)CCC(C)(C)c2cc(C3(c4ccc(C(=O)O)cc4)OCCO3)ccc21
inactive: activation [1] 2.39% | Potency [2] | Potency [3] | Potency [4]

O=C(N[C@H](Cc1cscn1)C(=O)N[C@@H](CC1CCCCC1)[C@@H](O)[C@@H](O)C1CC1)c1nc2ccccc2[nH]1
inactive: activation [1] 5.25% | Potency [2] | Potency [3] | Potency [4]

Cc1cccc(C)c1OCc1cc(C(=O)N2CCC(c3ccncc3)CC2)no1
inactive: activation [1] 0.955% | Potency [2] | Potency [3] | Potency [4]

N[C@@H](CC(=O)N1CCn2c(nnc2C(F)(F)F)C1)Cc1[nH]nc2c(F)c(F)ccc12
inactive: activation [1] -3.82% | Potency [2] | Potency [3] | Potency [4]

CCCCCOc1ccc(-c2ccc(-c3ccc(C(=O)N[C@H]4C[C@@H](O)[C@@H](O)NC(=O)[C@@H]5[C@@H](O)[C@@H](C)CN5C(=O)[C@H]([C@@H](C)O)NC(=O)[C@H]([C@H](O)[C@@H](O)c5ccc(O)cc5)NC(=O)[C@@H]5C[C@@H](O)CN5C(=O)[C@H]([C@@H](C)O)NC4=O)cc3)cc2)cc1 ({pTerphenylCO(4''-OnC5H11)}-[Orn(4R-OH,5R-OH)]T[Hyp][hTyr(3S-OH,4S-OH)]T[Pro(3S-OH,4S-Me)]; lactam 1-C)
inactive: activation [1] 22.9% | Potency [2] | Potency [3] | Potency [4]

CCCCOc1cc(C(=O)OCCN(CC)CC)ccc1N
inactive: activation [1] -2.82% and 0% | Potency [2] | Potency [3] | Potency [4]

c1ccc(CN(CC2=NCCN2)c2ccccc2)cc1
inactive: activation [1] 0.837% and -3.82% | Potency [2] | Potency [3] | Potency [4]
